Compound activity: PubChem, several laboratories
Hsp70 activator – Hsp70 transcriptional activation, primary screen | activation, % at 10 µM | HeLa Hsp70 promoter luciferase reporter, luminescence; scaled: vehicle 0, proteasome-inhibitor control 100% | AID 1203 | 200,000 compounds, 0.04% hits;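 active means activation above the mean across all tested compounds plus 3 SD, cutoff set per campaign, cut at about 5.5% in these data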;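 further: 100% = MG132 at 30 µM as the positive control and 0% = DMSO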
S1P4 antag – blocks the human S1P4 receptor | 220,000 compounds, 0.26% hits | inhibition, % at 4.98 µM | S1P4-expressing cells, antagonist mode, reporter read-out | O95977; in the data active means inhibition above about 29%;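 further: 0% = wells stimulated with agonist and 100% = vehicle wells without agonist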
Target sequence (O95977 whole entry, looked up): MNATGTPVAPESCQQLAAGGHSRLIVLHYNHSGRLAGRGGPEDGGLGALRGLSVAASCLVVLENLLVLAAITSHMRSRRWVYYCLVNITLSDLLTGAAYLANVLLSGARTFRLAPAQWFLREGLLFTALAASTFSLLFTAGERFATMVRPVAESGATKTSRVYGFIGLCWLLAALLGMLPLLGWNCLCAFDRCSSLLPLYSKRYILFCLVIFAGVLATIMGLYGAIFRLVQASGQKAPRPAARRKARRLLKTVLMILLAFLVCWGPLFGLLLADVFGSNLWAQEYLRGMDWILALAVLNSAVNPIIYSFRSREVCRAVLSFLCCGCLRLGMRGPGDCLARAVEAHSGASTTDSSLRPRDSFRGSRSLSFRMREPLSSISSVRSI
S1P4 agonist – human S1P4 receptor agonism; 220,000 compounds, 0.35% hits; S1P4-expressing cell line, agonist reporter assay; O95977; activation, % at 4.98 µM; in the data active means activation above about 11%;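 further: 0% = DMSO vehicle and 100% = reference agonist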
S1P3 antagonist – S1P3 (human) receptor antagonism | Q99500 | CHO S1P3 NFAT-BLA reporter, FRET fluorescence, antagonist mode | inhibition, % at 4.98 µM | 170,000 compounds, 0.27% hits | AID 485;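 active means inhibition above the plate cutoff, the mean inhibition of test wells on that plate plus 3 SD, cut at about 28% in these data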;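 further: cells challenged with S1P at its EC80 of 0.8 µM; blue over green emission ratio from cleaved BLA substrate after 4 h stimulation; 0% = S1P-stimulated wells and 100% = unstimulated DMSO-only wells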
AI-2 QS modul – Vibrio harveyi AI-2 quorum sensing modulation | Vibrio harveyi JMH597 AI-2 luminescence/OD600 ratio, 9 h; active compounds read low; strain lacks LuxN and CqsS sensors; 0 = neutral-control median | activity change, % at 7.5 µM | 300,000 compounds, 0.4% hits; in the data active means activity change below about -75%, passing the limit was not always enough; inconclusive means no clear call, values can overlap the other calls;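 further: luminescence divided by OD600 gain over 9 h not by final OD600 alone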
Numbers without * were called inactive; u = inconclusive; x = no result given. Only some compounds are listed: those with a hit (about 0.97% of all), similar ones and a draw of the others.

SMILES | Hsp70 activator | S1P4 antag | S1P4 agonist | S1P3 antagonist | AI-2 QS modul
O=C(Nn1cnc2ccccc2c1=O)c1ccccc1Cl | 0 | -12 | 1 | -21 | -4
Cc1ccc(S(=O)(=O)N2CC(=NO)C2)cc1 | -1 | 4 | 1 | 66* | 29
CCCCN(C)C(=O)c1cn(C)c2ccc(S(=O)(=O)N(C)C)cc2c1=O | 0 | 3 | 0 | 87* | 21
Nc1nc(-c2cccc(NS(=O)(=O)c3ccccc3)c2)cs1 | 0 | 0 | -4 | 53* | -19
O=C(O)CCS(=O)(=O)c1nc(-c2cccs2)cc(C(F)(F)F)n1 | 0 | -14 | 3 | x | 26
COc1cccc(CN(Cc2ccco2)C(c2ccc(F)cc2)c2nnnn2C(C)(C)C)c1 (stereo not drawn) | 0 | -5 | 1 | 64* | 21
O=S(=O)(Nc1ccc(Nc2ccccc2)cc1)c1ccc(F)cc1 | x | x | x | x | -95*
NS(=O)(=O)c1ccc(CNC(=O)/C=C/c2ccccc2[N+](=O)[O-])cc1 | 0 | -13 | 0 | -33 | 14
Oc1cccc(/C=N/NC(=S)Nc2cccnc2)c1O | 0 | -4 | -1 | 4 | -84*
CCN(CC(=O)NCc1cccs1)C(=O)/C=C/c1ccc(OC)c(OC)c1 | x | x | x | x | 12
CCN(c1ccccc1)S(=O)(=O)c1ccc(OC)c(NC(=O)C2CC(=O)N(Cc3ccccc3)C2)c1 (stereo not drawn) | x | -13 | 0 | -4 | 10
CCOC(=O)c1c(NC(=O)c2nn(CC)cc2Br)c(C#N)cn1-c1ccccc1 | 0 | -16 | 2 | 59* | 15
COC(=O)c1cccc(NC(=O)c2cnn(C)c2)c1 | x | x | x | x | 7
CCn1c(SCC(=O)c2ccc(O)c(O)c2)nnc1-c1ccccc1OC | 0 | 8 | -1 | 74* | 9
Cc1ccc(C(=O)NCc2ccccc2)cc1Br | 0 | 9 | 3 | 1 | -77*
O=C(N/N=C/c1ccc(O)cc1O)C(=O)N/N=C/c1ccc(O)cc1O | x | x | x | x | -86*
Cc1cc(O)c(-c2cc(C(=O)Nc3cccnc3)[nH]n2)cc1C | x | -3 | 1 | 8 | -1
O=C(CNC(=O)c1cccs1)OCc1ccc(Cl)cc1 | x | x | x | x | -79*
Cc1cccc(NC(=O)CC(=O)Nc2cccc(C)c2)c1 | x | x | x | x | -9
CN(c1ccccc1)c1cc(Br)nc(Br)c1 | x | x | x | x | 19
CC(C)c1nnc(NC(=O)C2CCCCC2)s1 | 0 | -27 | 4 | 94* | 13
COC(=O)C1=C(N)Oc2cc(C)n(C)c(=O)c2C1c1ccc(Cl)cc1 (stereo not drawn) | 0 | -8 | -2 | 71* | 9
Cc1cc(NC(c2ccc(Cl)cc2)c2ccc3cccnc3c2O)no1 (stereo not drawn) | 0 | -3 | -1 | x | -93*
Nc1nc(-c2ccccc2)nc(-c2ccccc2O)n1 | 1 | -24 | 9 | -7 | -5
O=C(/C=C1\C(=O)Nc2ccccc21)/C=C1\C(=O)Nc2ccccc21 | x | 46* | -1 | -6 | x
SMILES | Hsp70 activator | S1P4 antag | S1P4 agonist | S1P3 antagonist | AI-2 QS modul
COc1ccccc1CNC(=O)COC(=O)CSc1ccc(F)cc1 | x | x | x | x | 18
CCCC(=O)NC(=S)Nc1cccc(C(C)=O)c1 | 0 | 3 | 1 | x | -78*
O=C(Nc1cccc(C(F)(F)F)c1)c1cccnc1NCCO | x | x | x | x | 30
Cc1scc(C(=O)N/N=C/c2ccc([N+](=O)[O-])o2)c1C | x | x | x | x | -91*
CCCC(=O)Nc1ccc(-c2ccc(NC(=O)CCC)cc2)cc1 | 0 | -14 | 2 | -1 | 24
COc1ccc(S(=O)(=O)N2CCC(C(=O)NC3CC3)CC2)cc1OC | x | x | x | x | 8
Cc1ccccc1C(=O)Nn1cnc2ccccc2c1=O | 0 | -8 | 1 | 5 | 7
CC(C)(C)c1ccc(NC(=O)Nc2ccc(F)cc2)cc1 | 0 | -5 | 2 | 10 | -85*
O=C(N/N=C\c1ccc(-c2ccccc2[N+](=O)[O-])o1)C1COc2ccccc2O1 (stereo not drawn) | 0 | -8 | 2 | -6 | 11
CC(C)(C)n1nnnc1C(c1cccnc1)N(Cc1ccccc1)Cc1ccco1 (stereo not drawn) | 0 | -1 | 2 | x | 19
O=C(Nc1ccc2c(c1)OCO2)N1CCOCC1 | 0 | -20 | 1 | -5 | 17
O=C(COc1ccccc1)NCC(=O)Nc1ccncc1 | x | x | x | x | 23
